High-throughput results as filed in PubChem.
This excerpt belongs to a sample that is enriched for hits.
ALOX12 inh = inhibitors of human 12S-lipoxygenase ALOX12; AID 1671190; purified 12hLO, xylenol orange hydroperoxide absorbance; Potency, µM (series often up to 108 µM), inactives show at the top dose activity change, negative = inhibition, usual class: inhibitors; 580,000 tested, 1.1% active; P18054; also: potency is read from the fitted curve at half-maximal effect
Target sequence (P18054 whole entry, looked up): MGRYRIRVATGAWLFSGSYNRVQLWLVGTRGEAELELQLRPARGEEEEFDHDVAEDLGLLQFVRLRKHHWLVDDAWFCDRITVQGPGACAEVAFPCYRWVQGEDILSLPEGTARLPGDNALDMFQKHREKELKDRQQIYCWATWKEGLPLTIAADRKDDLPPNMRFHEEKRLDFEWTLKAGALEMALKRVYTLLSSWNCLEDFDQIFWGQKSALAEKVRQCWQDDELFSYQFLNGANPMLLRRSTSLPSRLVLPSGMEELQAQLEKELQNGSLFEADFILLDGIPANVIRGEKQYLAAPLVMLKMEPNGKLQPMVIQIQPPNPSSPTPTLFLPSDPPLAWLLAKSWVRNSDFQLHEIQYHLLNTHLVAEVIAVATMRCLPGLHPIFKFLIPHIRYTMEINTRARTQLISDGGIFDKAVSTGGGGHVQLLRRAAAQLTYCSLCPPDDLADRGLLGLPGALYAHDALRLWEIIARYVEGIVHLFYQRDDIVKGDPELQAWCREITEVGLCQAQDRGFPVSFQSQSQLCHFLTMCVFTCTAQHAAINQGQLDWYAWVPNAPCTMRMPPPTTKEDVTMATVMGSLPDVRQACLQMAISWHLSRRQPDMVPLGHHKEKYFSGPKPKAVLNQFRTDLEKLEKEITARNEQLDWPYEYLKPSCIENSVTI
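Hydroperoxide product was detected by ferrous iron/xylenol orange as the 573 to 405 nm absorbance ratio. Arachidonic acid at 40 uM (final) was turned over for 30 min at room temperature by 150 nM human 12hLO, pH 7.0 Hepes buffer, after 15 min compound preincubation.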
HT1080NT lethal = kills 2HG-producing HT-1080-NT fibrosarcoma cells. HT-1080-NT fibrosarcoma viability, CellTiter-Glo ATP luminescence, 48 h. 360,000 tested, 1.6% active. Potency, µM (series often up to 46.1 µM), for inactives: at the top dose activity, negative = less viability, actives largely listed as cytotoxic;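 also: NT is the 2HG producing partner of a matched IDH1 knockdown line; potency is read from the fitted curve at half-maximal effect; 0% = DMSO-treated cells and -100% = media-only wells without cells; nearly all actives have a fitted effect of over 55% in size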
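Read-out is CellTiter-Glo luminescence after 10 minutes at room temperature, following 48 hours' compound treatment of HT-1080-NT cells (750 cells/well, RPMI, 5% FBS, 37 degrees C).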
HT1080 IDH1KD tx = toxicity to HT-1080 IDH1 knockdown cells (counter line). HT-1080 IDH1 knockdown viability, ATP luminescence, 48 h. Potency, µM (doses to about 46.1 µM), for inactives: at the top dose activity, negative = toxicity, most hits filed as cytotoxic. 360,000 tested, 2% active. AID 686971;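 also: potency is read from the fitted curve at half-maximal effect; 0% = DMSO wells and -100% = cell-free medium wells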
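In this qHTS, HT-1080 cells depleted of IDH1 are exposed for 48 h at 37 °C to compound titrations. Toxicity is scored from CellTiter-Glo luminescence, with DMSO as full viability and medium alone as none.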
TDP1 cell CPT = DT40-hTDP1 cell growth loss with CPT | 420,000 tested, 12% active | AID 686979 | chicken DT40 Tdp1-/-;hTDP1 cells + 20 nM CPT, ATP luminescence, 48 h | Potency, µM (highest dose often 46.2 µM), for the others: at the top dose activity change, negative = growth inhibition, hits mostly inhibitors; also: potency is read from the fitted curve at half-maximal effect; nearly all actives have a fitted effect of over 55% in size
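Chicken DT40 Tdp1-/- cells stably complemented with human TDP1 were seeded at 400 cells/well in medium containing 20 nM camptothecin, exposed to pin-transferred compounds, and grown at 37 °C for at least 48 hr. Viability was read as ATP luminescence.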
DT40 TDP1 no CPT = qHTS for Inhibitors of human tyrosyl-DNA phosphodiesterase 1 (TDP1): qHTS in cells in absence of CPT; DT40 Tdp1-/- hTDP1 cells, no CPT, ATP luminescence, 48 h; Potency, µM (series often up to 46.2 µM), inactives show at the highest dose activity change, negative = growth inhibition, hits mostly inhibitors; 420,000 tested, 15% active; also: potency is read from the fitted curve at half-maximal effect; nearly all actives have a fitted effect of over 55% in size
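Growth kinetics read by CellTiter-Glo luminescence after ≥48 hr at 37 °C. Cells: DT40 Tdp1-/- stably carrying human TDP1, 400 per well, compound exposure in the absence of CPT (DMSO vehicle).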
IL-1B inflam inh = inflammasome signaling inhibition, IL-1 beta readout | THP-1 LPS/ATP IL-1B secretion, AlphaLISA, 16 h; stronger effect = lower value | activity change, % at 57.5 µM | 360,000 tested, 4.7% active | AID 743279; in the data active = activity change below about -50%; inconclusive = mostly about -30% to -49%
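Secreted IL-1B measured by AlphaLISA bead assay after 16 h compound exposure of THP-1 cells; compounds (final up to 57.5 uM) added 1 h before LPS (250 ng/mL) and ATP (1.25 mM) stimulation; lower signal means less secretion.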
* hit, by the source's call; ? = inconclusive; / = not tested or not shown; [ ] = dose if it differs, or a comment. Unless noted, calls follow the shape of the dose curve; as a rule, active = well fitted curve in the direction sought with a large enough effect; inconclusive = small, poorly fitted or top-dose-only effect, or another doubt; inactive = no such curve, though single readings can be large; an effect the other way counts as inactive or inconclusive. Unless noted, % is scaled to controls: 0 for no effect and ±100 for the full control effect.

SMILES	ALOX12 inh	HT1080NT lethal	HT1080 IDH1KD tx	TDP1 cell CPT	DT40 TDP1 no CPT	IL-1B inflam inh
O=C(NNc1ccc([N+](=O)[O-])cc1)Nc1ccccc1	?	-4%	-6%	1%	?	-5
COc1cc(CNc2ccc3[nH]c(=O)[nH]c3c2)ccc1OCc1cccc(C)c1	2%	?	-27%	?	?	-76*
CC(=O)O[C@@]12CO[C@H]1C[C@H](O)[C@@]1(C)C(=O)[C@H](O)C3=C(C)[C@@H](OC(=O)C(O)[C@@H](NC(=O)OC(C)(C)C)c4ccccc4)C[C@@](O)([C@@H](OC(=O)c4ccccc4)[C@@H]21)C3(C)C (stereo not given in full)	38%[57.4 µM]	/	/	/	/	/
CCCOc1ccc(F)cc1-c1cc(C(=O)NCc2cccc(Cl)c2)[nH]n1	-35%	-24%	?	23µM*	?	-16
O=C(Cc1ccc2ccccc2c1)Nc1cccc2ncccc12	-26%	/	/	/	/	/
O=C(CSc1ncnc2scc(-c3ccccc3)c12)N1CCN(c2ccccc2F)CC1	0%	11%	8%	?	18µM*	-1
CCC1CN(C(=O)N2CCC(C(=O)NCCc3cc(OC)ccc3OC)CC2)c2ccccc2O1 (stereo not given)	-12%	/	/	16µM*	21µM*	/
COc1ccc(N/C=C/C(=O)c2ccccc2)cc1	11%	-24%	-21%	-18%	?	-3
CCOC(=O)C1=C(CSc2nc(-c3ccncc3)ccc2C#N)OC(N)=C(C#N)C1c1cccnc1 (stereo not given)	-10%	16%	8%	-17%	?	?
COCCc1noc([C@@H]2CC(F)(F)CN2C(=O)c2cccc(C)n2)n1	35%	/	/	/	/	/
NC(=O)c1ccc(OCc2ccccc2)cc1	-2%	/	/	/	/	/
CC1=C(NCCc2ccccc2)CCC1=O	0%	-1%	1%	21µM*	21µM*	38
O=C(NCCN1CCC(n2c(=O)[nH]c3ccccc32)CC1)c1cccc(Cl)c1	?	-26%	-28%	16µM*	?	?
COc1cccc(N/C(N)=N/c2nc(C(F)(F)F)cc(=O)[nH]2)c1	18%	7%	15%	10µM*	?	19
CSc1ccc(CNC(=O)c2ccc(NC(=O)c3nsc4ccccc34)cc2)cc1	-2%	/	/	?	?	/
CCOC(=O)c1ccc(NC(=O)C2CC(=O)Nc3ncnn32)cc1 (stereo not given)	-25%	/	/	/	/	/
COC1CCOC2(CCN(C(=O)c3cccs3)CC2)C1 (stereo not given)	23%	/	/	/	/	/
O=S(=O)(c1ccc(-c2cnc(C3CC3)o2)cc1)N1CCN(c2cccc(Cl)c2)CC1	-14%	/	/	4.1µM*	3.3µM*	/
CC1CC(C)CN(C(=S)SCc2nc(N)nc(Nc3ccccc3)n2)C1 (stereo not given)	?	?	33µM*	?	?	-16
Cc1cc(SCC(=O)NC(=O)NCc2ccco2)nc2c(C)cccc12	22µM*	-27%	?	?	29µM*	15
CC(=O)c1c2c3c(c(Br)ccc3n(C)c1=O)C(=O)c1ccccc1-2	-5%	20%	15%	?	23µM*	-20
c1ccc(OCc2nn3c(CN4CCOCC4)nnc3s2)cc1	10µM*	/	/	/	/	/
CCOC(=O)c1c(N)n(-c2ccc(CC)cc2)c2nc3ccccc3nc12	?	/	/	23µM*	?	/
CC(=O)c1sc(-c2ccccc2)cc1N	0%	-1%	-4%	32%	-11%	/
CN(c1ccccc1)c1ccc2nnc(-c3cc(C(=O)NCCc4ccccc4)ccn3)n2n1	0%	/	/	/	/	/
SMILES	ALOX12 inh	HT1080NT lethal	HT1080 IDH1KD tx	TDP1 cell CPT	DT40 TDP1 no CPT	IL-1B inflam inh
Cn1c(C(=O)N2CCN(c3ncccn3)CC2)cc2c(=O)n(C)c3ccccc3c21	-15%	3%	7%	?	21µM*	-9
Cc1noc(-c2nc(-c3ccncc3)no2)n1	15%	/	/	/	/	/
O=C(NCc1ccccc1F)C(=O)Nc1cccc(O)c1	-4%	/	/	/	/	/
CCOC(=O)C1=C(Nc2ccccc2)O/C(=C\c2ccccc2C(F)(F)F)C1=O	-24%	/	/	/	/	/
CCC[N+](C)(C)c1ccc(/C=C/c2ccnc3ccccc23)cc1	/	/	/	0.025µM*	0.18µM*	/
CCCOC(=O)c1ccc(Oc2cn[nH]c2-c2ccc(OCC)cc2O)cc1	46%	?	?	?	?	-75*
COC1=CC(=O)OC(c2cccc(C#N)c2)C1 (stereo not given)	-3%	12%	14%	-4%	21%	-19
Cc1cc2nc(/N=C(\N)NC(=O)N3c4ccccc4Sc4ccccc43)nc(C)c2cc1C	?	19%	22%	?	15µM*	-7
CCOc1ccc(OCC)c(NC(=O)CSc2nc3c(c(=O)n(C)c(=O)n3C)n2CC)c1	2%	4%	-9%	?	23µM*	1
C/C=C(\C)C(=O)NCCN1C2=NC[C@H](Cc3ccc(O)cc3)N2C[C@H]1Cc1ccc(O)cc1	-1%	10%	7%	4%	-20%	25
CC(C)Oc1ccc(C(=O)NC2CCN(c3cn[nH]c(=O)c3)CC2)cc1	31%	/	/	/	/	/
Cc1ccc(-c2nc3cnccn3c2Nc2ccc3c(c2)OCO3)o1	?	0%	-4%	?	-21%	47
COc1ccccc1C(=O)NNc1ncc(C)s1	2%	12%	3%	?	?	-2
Cc1nc2cc(F)ccc2cc1C(=O)N1CCN(Cc2ccccc2)CC1	5%	/	/	/	/	/
COCCNC(=O)[C@H]1C[C@H](Oc2ccccc2)CN1C(=O)c1n[nH]c2ccccc12	2%	/	/	/	/	/
O=[N+]([O-])c1cccc(-c2nnc(-c3ccccc3)o2)c1	0%	20%	27%	-2%	-35%	3
COc1cc(NC(=O)c2ccc(C)cc2)c(OC)cc1NC(=O)CN1CCCCC1	23%	?	?	21µM*	29µM*	?
COc1ccc(OCc2nc(C)c(CCO)c(=O)n2CC(=O)Nc2c(C)cccc2C)cc1	-1%	/	/	/	/	/
CC(C)Oc1ccc(F)cc1-c1cc(C(=O)NC2CCCCC2)[nH]n1	-3%	5%	-27%	?	15µM*	-20
Cc1ccc(-n2nnnc2-c2cnc(N3CCCC3)nc2C(F)(F)F)cc1	29%	-18%	?	23µM*	12µM*	-25
COc1cccc(-c2nn(C)c3sc(C(=O)NCc4ccco4)cc23)c1	?	-21%	?	21µM*	-27%	-56*
